# Source: PubChem BioAssay
# HPGD block – HPGD (human) dehydrogenase inhibition; P15428; purified HPGD, NADH fluorescence kinetic, PGE2 substrate; Potency, µM, for the others: at the top dose activity change, negative = inhibition, actives largely listed as inhibitors; hit rate 4.3% among 150,000; further: on the % scale 0 is the no-effect control and ±100 the full control effect
# Target sequence (P15428 whole entry, looked up): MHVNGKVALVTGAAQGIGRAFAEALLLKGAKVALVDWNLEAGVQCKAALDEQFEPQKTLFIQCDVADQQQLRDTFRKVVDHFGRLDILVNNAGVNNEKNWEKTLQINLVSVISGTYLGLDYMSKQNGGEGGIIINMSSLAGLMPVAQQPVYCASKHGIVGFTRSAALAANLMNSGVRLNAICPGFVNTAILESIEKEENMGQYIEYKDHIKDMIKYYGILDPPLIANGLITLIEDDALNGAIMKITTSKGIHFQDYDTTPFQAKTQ
#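 NADH formation kinetics: reaction with 30 uM PGE2 and 1 mM NAD+ (final), 20 nM enzyme, Tris-HCl pH 8 with Tween 20, after 15 min compound preincubation at room temperature. Fluorescence change, last versus first of five reads.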
# HTT cytoprotect – Huntington cell model cytoprotection by ATP luminescence; PC12 HTT-Q103 induced, cytoprotection, ATP luminescence, 40 h; hit rate 0.14% among 230,000; Potency, µM (titrated, usually from 56.4 µM), without a hit: cytoprotection (ATP increase), most hits filed as activators; active means well fitted curve in the direction sought with a large enough effect; inconclusive means small, poorly fitted or top-dose-only effect, or another doubt; inactive means no such curve, though single readings can be large; an effect the other way counts as inactive or inconclusive; further: % of control where 0% means no effect; nearly all actives have a fitted effect of over 45% in size
#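 PC12 cells with ecdysone-inducible HTT exon 1 Q103-GFP, induced with 100 nM tebufenozide and co-treated with library compounds in a dose series (1536-well, 1500 cells/well). Cytoprotection read as ATP content by ATPlite luminescence.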
# Lamin A splicing – modulators of lamin A splicing; hit rate 0.01% among 200,000; HeLa LMNA splicing GFP/RFP minigene ratio, 48 h; Potency, µM (highest dose often 46.1 µM), inactives show at the top dose ratio change, negative = inhibition, most hits filed as inhibitors; AID 1487; active means well fitted inhibition curve with a large enough effect in the signal ratio, with a control signal flat, not every such curve was filed as active; inconclusive means small, poorly fitted or top-dose-only effect, or effect the other way, or a change in a side signal; the % refers to the signal ratio; further: on the % scale 0 is the no-effect control and ±100 the full control effect
#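 S3 HeLa cells stably expressing lamin A-EGFP splicing minigene plus DsRed2, 600 cells/well, 48 h compound exposure at 37C. Laser-scanning cytometry; analysed as GFP (500-530 nm)/RFP (575-640 nm) total intensity ratio; 0.5% DMSO vehicle.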
# ALDH1A1 block – blocks purified human ALDH1A1 activity; Purified ALDH1A1, NADH fluorescence, propionaldehyde substrate; Potency, µM (series often up to 75.3 µM), inactives show at the top dose activity, negative = inhibition, actives largely listed as inhibitors; hit rate 7.3% among 220,000; AID 1030;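 further: plate controls were no enzyme wells and a reference inhibitor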
# JMJD2E inh – blocks human JMJD2E demethylase activity; hit rate 1.6% among 230,000; Potency, µM (highest dose often 57.1 µM), for inactives: at the highest dose activity change, negative = inhibition, most hits filed as inhibitors; B2RXH2; JMJD2E catalytic domain, FDH-coupled NADH fluorescence (FDH is formaldehyde dehydrogenase);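 further: 0% = wells with enzyme and -100% = buffer wells without enzyme; nearly all actives have a fitted effect of over 50% in size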
# Target sequence (B2RXH2 1-337 limits assumed): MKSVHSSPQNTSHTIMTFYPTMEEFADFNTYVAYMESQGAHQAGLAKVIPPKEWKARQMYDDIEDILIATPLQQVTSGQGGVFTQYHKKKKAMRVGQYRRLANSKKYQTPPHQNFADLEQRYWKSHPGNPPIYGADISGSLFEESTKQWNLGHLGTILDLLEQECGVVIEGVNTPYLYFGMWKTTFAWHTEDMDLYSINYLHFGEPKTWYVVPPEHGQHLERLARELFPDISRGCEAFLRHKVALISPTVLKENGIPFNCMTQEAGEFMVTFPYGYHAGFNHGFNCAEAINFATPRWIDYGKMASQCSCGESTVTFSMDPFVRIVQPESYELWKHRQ
# HttQ103 aggreg – inhibitors of mutant huntingtin aggregate formation in PC12 cells; PC12 HttQ103-GFP aggregates, Acumen cytometry, 40 h; Potency, µM (series often up to 46.1 µM), for inactives: at the highest dose activity change, negative = inhibition, usual class: inhibitors; AID 1688; hit rate 1.1% among 220,000; active means well fitted curve in the direction sought with a large enough effect; inconclusive means small, poorly fitted or top-dose-only effect, or another doubt; inactive means no such curve, though single readings can be large; an effect the other way counts as inactive or inconclusive; further: on the % scale 0 is the no-effect control and ±100 the full control effect; nearly all actives have a fitted effect of over 60% in size
#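 PC12/HTTQ103-GFP, ecdysone-inducible; teb 100 nM; cpd qHTS titration; GFP aggregates read on laser cytometer, Ex 488/Em 500-530 nm.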
# Numbers without * were called inactive; u = inconclusive; x = no result given; [ ] = dose if it differs, or a comment. The list is not random: actives were taken first. Their share in the collection is about 9.2%. Unless noted, the call rests on the fitted dose curve; in most records, active means well fitted inhibition curve with a large enough effect (not every such curve was filed as active); inconclusive means small, poorly fitted or top-dose-only effect, or another doubt; inactive means no such curve, though single readings can be large or run the other way. Potency means the concentration at half of the fitted maximal effect.
SMILES,HPGD block,HTT cytoprotect,Lamin A splicing,ALDH1A1 block,JMJD2E inh,HttQ103 aggreg
Cc1ccc(-c2n[nH]c(=O)c3ccccc23)cc1S(=O)(=O)NC(C)(C)C,x,-46%,x,u,-8%,2%
Cc1ccc(CNC(=O)C2CCC(CNS(=O)(=O)c3ccc(C)cc3)CC2)cc1 (stereo not drawn),x,x,-1%[46 µM],x,x,x
COC(=O)[C@@]1(Cc2ccccc2)[C@H]2c3cc(C(=O)N(C)C)n(CCF)c3C[C@H]2CN1C(=O)c1ccccc1,-3%,-42%,x,0%,-7%,x
COc1cc2c(cc1OC)/C(=C/C#N)NC(C)(C)C2,-21%,-34%,-4%,2µM*,-1%,11%[9.22 µM]
CCCSCCCNC(=O)c1ccc2c(c1)nc1n2CCCCC1,x,x,-18%[46 µM],x,x,x
Cc1nc(N2C(=O)C(=O)/C(=C(/O)c3ccccc3)C2c2ccco2)sc1C (stereo not drawn),-7%,12%[0.074 µM],-11%,6%,8%,4%
CCCCCCCN(C(=O)CCl)c1cccc(C)c1,-26%,-18%[10 µM],-14%,0.22µM*,2%,-3%
Cc1cc(N2CCN(C(c3ccccc3)c3ccccc3)CC2)n2ncnc2n1,-2%,-9%,u,u,-7%,13%
CCN1C(=S)SC(=O)C1=C1C=C(C)N(Cc2ccco2)C(C)=C1,-29%,-39%,u,2.5µM*,-28%,u
O=C1c2ccccc2CCC1CNCCc1ccc(O)cc1 (stereo not drawn),x,-9%,x,u,x,x
CCOC(=O)C(=O)Nc1ccccc1C(=O)NCc1ccccc1,x,-4%,x,-7%,-2%,1%
COc1ccccc1CN1CCC2(CC1)CCN(C(=O)c1cccc(F)c1)CC2,1%,-37%,x,5%,x,x
O=C1c2cccnc2C(Nc2ccccc2)N1Cc1ccco1 (stereo not drawn),u,-20%,10%,22µM*,u,3%
O=C1c2cccnc2-c2ncccc21,-20%,3%,8%,-14%,0%,11%
CNC(=S)N1CCN(c2ccc([N+](=O)[O-])cc2)CC1,-12%,13%,-2%,u,12%,8%
CCCNS(=O)(=O)c1ccc(CCC(=O)NCc2ccco2)cc1,-13%,14%,6%,2.2µM*,5%,14%
CSc1nc2nc3c(cc2c(=O)n1-c1cccc(C)c1)COC(C)(C)C3,x,-5%[10 µM],x,3.5µM*,-15%,-15%[9.22 µM]
Cc1cc(C)c(C#N)c(SCc2ccccc2[N+](=O)[O-])n1,-19%,3%[10 µM],-8%,18µM*,-9%,-6%
CCOC(=O)C1CCN(C(C)=C2C(=O)c3ccccc3C2=O)CC1,-13%,3%,-7%,18µM*,1%,-1%
c1ccc(OCc2nn3c(-c4cccnc4)nnc3s2)cc1,u,-20%,1%,-15%,u,4%
Cc1cccc(C(=O)O/N=C(\c2ccccc2)c2cccnc2)c1,-21%,4%[10 µM],-13%,16µM*,4%,1%
O=C(c1cccs1)c1no[n+]([O-])c1C(=O)c1cccs1,13µM*,-88%,u,0.28µM*,u,u
Cc1cc(C)c2cc(CN(CCO)C(c3nnnn3Cc3ccc(F)cc3)C(C)C)c(=O)[nH]c2c1 (stereo not drawn),1%,-18%[10 µM],u,13µM*,u,-10%
S=c1[nH]nc(COc2ccccc2)n1/N=C/C=C/c1ccco1,x,-29%[10 µM],x,x,u,26%[9.22 µM]
C=CCn1nnc2sc3c(c2c1=O)CCC(C)C3 (stereo not drawn),-19%,-4%[10 µM],11%,18µM*,5%,-14%
SMILES,HPGD block,HTT cytoprotect,Lamin A splicing,ALDH1A1 block,JMJD2E inh,HttQ103 aggreg
COc1cccc([C@H]2Oc3ccc(OC)cc3/C(=N\O[C@@H](C)c3cn([C@H](CO)Cc4ccccc4)nn3)[C@@H]2O)c1,x,u,x,6%[13.5 µM],x,x
COc1ccc(C)cc1NS(=O)(=O)c1cccc2cccnc12,x,2%,x,x,x,x
CCOc1ccc(NCc2nnc(SCc3ccccc3Cl)n2-c2ccccc2)cc1,-15%,-47%,-5%,13µM*,-6%,-22%
COc1ccc(/C=N/NC(=O)c2ccc(CSc3nc(C)cc(C)n3)cc2)c(OC)c1OC,35µM*,42%[10 µM],u,u,u,7%
Cc1oc(-c2ccccc2Cl)nc1CN1CCCCC1c1cccnc1 (stereo not drawn),x,2%[10 µM],x,-1%,22µM*,3%[9.22 µM]
COc1cccc(-c2cc(NCc3ccccc3)ncn2)c1,x,-59%,-9%,-13%,x,x
CC(C)c1ccccc1NC(=O)CNC(C)c1ccc(F)cc1 (stereo not drawn),x,-10%,6%[46 µM],11%,3%,-8%
C/C(=N\NS(=O)(=O)c1ccc(C)cc1)c1ccc(C)s1,-2%,-24%,14%,18µM*,3%,-1%
Cc1nn(CCc2nn[nH]n2)c2nc(-c3ccccc3)cc(C(F)(F)F)c12,x,-61%,-2%[46 µM],u,u,-9%
O=C(CSc1nnc(-c2ccc(Br)o2)n1Cc1ccccc1)c1ccccc1F,32µM*,-4%[1.9 µM],3%,u,5%,-1%
CC(C)c1ccc(S(=O)(=O)N2CCN(Cc3cccc(F)c3)CC2)cc1,x,x,-20%[46 µM],x,x,x
Cc1cccc(-n2cnc3cc(C(=O)NCc4ccccc4Cl)ccc32)c1,x,x,8%[46 µM],x,x,x
CC(=O)Nc1ccc2nc(SCC(=O)Nc3ccc(N4CCOCC4)c(Cl)c3)sc2c1,-1%,21%,-4%[0.0737 µM],u,u,13%
CCC(=O)NC1(C(F)(F)F)C(=O)Nc2c1c(=O)[nH]c(=O)n2CC(C)C (stereo not drawn),x,24%[10 µM],x,x,-7%,-6%[9.22 µM]
Cc1ccc(C)o1,-7%,-8%,x,-5%,x,x
CCOc1cccc2cc(C(=O)N3CCN(C/C=C/c4ccccc4)CC3)c(=O)oc12,-21%,19%[10 µM],-12%,14µM*,-23%,-9%
NNc1nnc2c3cc(F)ccc3n(Cc3ccccc3)c2n1,x,-9%[10 µM],x,x,u,-9%[9.22 µM]
COc1ccc2c(c1)O[C@@H](c1cccc(C(F)(F)F)c1)[C@H](OC(=O)N[C@H](C)C1CCCCC1)C2=O,0%,-6%,x,12%,4%,x
CCOC(=O)Nc1sc(=S)n(C)c1C,25µM*,12%[10 µM],-2%,19µM*,-21%,-18%
O=C(CN1CCN(C(=O)c2ccco2)CC1)Nc1ccccc1-c1ccccc1,-3%,-3%,3%,6.3µM*,-1%,-2%
